# Measurements as given in paper PMC7862700, “An all-to-all approach to the identification of sequence-specific readers for epigenetic DNA modifications on cytosine”.
# What was measured:
# Assay in all cases: DAPPL (digital affinity profiling via proximity ligation, sequencing); 10 mM Tris-HCl pH 7.5, 50 mM NaCl, 1 mM DTT, 4% glycerol, room temperature, 30 min; GST-TFs on glutathione beads, 16-mer random dsDNA library, 0.1% formaldehyde crosslink after washing; high values mean tight binding
# Conditions in all cases: protein: recombinant; tags: N-terminal GST; dsDNA, one strand shown
# FEV = target: T1, FEV (Homo sapiens, UniProt Q99581 1-238)
# T1 sequence: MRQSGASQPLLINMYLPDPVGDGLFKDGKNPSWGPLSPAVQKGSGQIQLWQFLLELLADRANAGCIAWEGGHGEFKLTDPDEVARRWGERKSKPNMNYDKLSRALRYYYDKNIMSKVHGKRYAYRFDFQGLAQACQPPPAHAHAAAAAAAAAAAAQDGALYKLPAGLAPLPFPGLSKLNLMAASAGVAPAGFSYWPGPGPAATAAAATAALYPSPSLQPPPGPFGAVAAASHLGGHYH
# Summary of the method: (§1)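 Binding signal is given per hexamer as its read frequency for a factor divided by its frequency in the tag-only sample. GST-fused human transcription factors were expressed in yeast, captured on glutathione beads, barcoded with DNA and pooled with that sample, then incubated with 200 nmole of a 16-mer random double-stranded DNA library in Tris/NaCl/DTT/glycerol buffer for 30 min at room temperature. The pools were then washed, crosslinked, proximity-ligated, amplified by PCR and sequenced on an Illumina NextSeq500.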
# ETV5 = ETV5 (Homo sapiens, UniProt P41161 1-510)
# Chain of ETV5 (P41161 whole entry): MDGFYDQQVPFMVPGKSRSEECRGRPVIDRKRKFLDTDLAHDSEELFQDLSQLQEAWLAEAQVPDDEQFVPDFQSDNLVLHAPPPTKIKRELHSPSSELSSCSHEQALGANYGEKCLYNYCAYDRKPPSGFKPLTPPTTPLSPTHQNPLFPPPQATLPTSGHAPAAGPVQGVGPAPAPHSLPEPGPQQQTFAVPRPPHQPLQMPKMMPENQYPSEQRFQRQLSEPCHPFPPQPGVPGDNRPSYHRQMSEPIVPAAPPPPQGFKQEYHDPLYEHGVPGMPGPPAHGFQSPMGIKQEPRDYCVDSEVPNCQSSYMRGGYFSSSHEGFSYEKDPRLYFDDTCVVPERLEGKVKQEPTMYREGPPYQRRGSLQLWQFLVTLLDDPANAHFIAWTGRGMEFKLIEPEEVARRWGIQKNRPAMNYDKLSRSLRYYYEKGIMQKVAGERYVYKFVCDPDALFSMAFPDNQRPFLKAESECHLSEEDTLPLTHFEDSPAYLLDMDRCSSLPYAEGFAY
# Summary of the method: as §1
# SPIC = target: T2, SPIC (Homo sapiens, UniProt Q8N5J4 1-248)
# T2 sequence: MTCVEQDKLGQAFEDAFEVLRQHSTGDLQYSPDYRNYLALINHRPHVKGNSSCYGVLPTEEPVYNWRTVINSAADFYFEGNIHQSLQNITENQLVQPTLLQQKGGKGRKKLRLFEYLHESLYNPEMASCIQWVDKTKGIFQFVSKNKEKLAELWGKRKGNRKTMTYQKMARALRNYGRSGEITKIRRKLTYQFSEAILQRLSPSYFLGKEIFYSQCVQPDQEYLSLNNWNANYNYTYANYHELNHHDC
# Summary of the method: as §1
# ELF4 = ELF4 (Homo sapiens, UniProt Q99607 1-663)
# Chain of ELF4 (Q99607 whole entry): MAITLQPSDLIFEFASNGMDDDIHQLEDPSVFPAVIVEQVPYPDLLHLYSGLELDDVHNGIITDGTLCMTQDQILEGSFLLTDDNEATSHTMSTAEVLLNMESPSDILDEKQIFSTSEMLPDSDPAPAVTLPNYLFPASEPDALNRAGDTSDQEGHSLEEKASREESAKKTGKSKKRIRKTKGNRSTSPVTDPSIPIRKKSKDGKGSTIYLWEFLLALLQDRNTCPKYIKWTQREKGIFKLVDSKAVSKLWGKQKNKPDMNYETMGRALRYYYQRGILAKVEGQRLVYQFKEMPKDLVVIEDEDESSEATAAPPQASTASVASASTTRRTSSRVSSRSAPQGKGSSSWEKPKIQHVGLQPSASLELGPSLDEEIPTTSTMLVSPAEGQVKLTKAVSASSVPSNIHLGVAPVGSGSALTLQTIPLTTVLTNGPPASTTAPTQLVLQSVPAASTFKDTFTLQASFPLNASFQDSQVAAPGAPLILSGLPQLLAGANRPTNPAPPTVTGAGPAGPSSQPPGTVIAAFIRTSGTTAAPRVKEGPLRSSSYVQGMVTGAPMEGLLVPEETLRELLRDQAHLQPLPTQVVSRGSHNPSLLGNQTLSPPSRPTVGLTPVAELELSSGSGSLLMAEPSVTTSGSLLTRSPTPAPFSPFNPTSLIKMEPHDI
# Summary of the method: as §1
# ELK4 = target: T3, ELK4 (Homo sapiens, UniProt P28324-2 1-405)
# T3 sequence: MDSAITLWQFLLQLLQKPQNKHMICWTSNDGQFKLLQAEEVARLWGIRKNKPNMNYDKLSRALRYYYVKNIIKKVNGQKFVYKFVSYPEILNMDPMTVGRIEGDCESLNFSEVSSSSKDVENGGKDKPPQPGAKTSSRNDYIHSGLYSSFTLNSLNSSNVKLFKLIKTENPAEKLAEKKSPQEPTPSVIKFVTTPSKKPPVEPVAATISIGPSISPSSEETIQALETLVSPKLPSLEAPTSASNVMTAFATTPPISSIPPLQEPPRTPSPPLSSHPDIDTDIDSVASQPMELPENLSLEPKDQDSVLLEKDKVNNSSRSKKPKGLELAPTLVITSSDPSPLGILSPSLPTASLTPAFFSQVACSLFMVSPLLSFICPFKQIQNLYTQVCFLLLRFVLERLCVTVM
# Summary of the method: as §1
# ETV2 = target: T4, ETV2 (Homo sapiens, UniProt O00321 1-342)
# T4 sequence: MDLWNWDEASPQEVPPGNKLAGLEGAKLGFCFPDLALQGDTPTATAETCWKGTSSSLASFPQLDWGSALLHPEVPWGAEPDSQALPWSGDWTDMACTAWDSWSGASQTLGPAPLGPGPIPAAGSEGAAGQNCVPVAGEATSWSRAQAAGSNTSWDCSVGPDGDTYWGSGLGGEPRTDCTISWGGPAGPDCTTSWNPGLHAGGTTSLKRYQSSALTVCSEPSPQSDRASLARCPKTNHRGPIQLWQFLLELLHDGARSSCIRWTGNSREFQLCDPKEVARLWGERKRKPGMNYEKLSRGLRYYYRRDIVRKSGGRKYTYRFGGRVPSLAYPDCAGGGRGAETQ
# Summary of the method: as §1
# ELF3 = target: T5, ELF3 (Homo sapiens, UniProt P78545 1-371)
# T5 sequence: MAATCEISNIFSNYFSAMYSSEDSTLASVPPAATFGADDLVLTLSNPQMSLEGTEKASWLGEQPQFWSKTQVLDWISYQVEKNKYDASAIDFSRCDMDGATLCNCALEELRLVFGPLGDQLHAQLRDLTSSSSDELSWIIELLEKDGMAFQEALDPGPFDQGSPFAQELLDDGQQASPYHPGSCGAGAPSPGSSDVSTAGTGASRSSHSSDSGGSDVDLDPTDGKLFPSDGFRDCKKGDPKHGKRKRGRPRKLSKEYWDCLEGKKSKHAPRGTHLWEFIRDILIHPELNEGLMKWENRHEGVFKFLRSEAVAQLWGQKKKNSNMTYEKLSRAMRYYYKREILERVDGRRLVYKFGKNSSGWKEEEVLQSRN
# Summary of the method: as §1
# ETV1 = ETV1 (Homo sapiens, UniProt P50549 1-477)
# Chain of ETV1 (P50549 whole entry): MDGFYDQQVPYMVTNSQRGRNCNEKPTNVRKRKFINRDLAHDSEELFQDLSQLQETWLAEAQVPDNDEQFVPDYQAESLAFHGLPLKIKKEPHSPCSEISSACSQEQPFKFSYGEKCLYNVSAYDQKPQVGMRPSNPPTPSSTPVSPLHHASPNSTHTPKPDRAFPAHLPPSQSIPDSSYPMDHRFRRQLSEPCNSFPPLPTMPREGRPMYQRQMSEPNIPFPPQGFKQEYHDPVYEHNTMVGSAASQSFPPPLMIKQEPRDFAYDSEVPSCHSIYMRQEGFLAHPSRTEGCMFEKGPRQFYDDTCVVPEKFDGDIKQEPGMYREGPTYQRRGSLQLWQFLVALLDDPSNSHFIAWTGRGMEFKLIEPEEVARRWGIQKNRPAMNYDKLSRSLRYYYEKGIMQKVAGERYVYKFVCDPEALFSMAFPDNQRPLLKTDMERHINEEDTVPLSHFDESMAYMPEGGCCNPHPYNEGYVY
# Summary of the method: as §1
# ERF = target: T6, ERF (Homo sapiens, UniProt P50548 1-548)
# T6 sequence: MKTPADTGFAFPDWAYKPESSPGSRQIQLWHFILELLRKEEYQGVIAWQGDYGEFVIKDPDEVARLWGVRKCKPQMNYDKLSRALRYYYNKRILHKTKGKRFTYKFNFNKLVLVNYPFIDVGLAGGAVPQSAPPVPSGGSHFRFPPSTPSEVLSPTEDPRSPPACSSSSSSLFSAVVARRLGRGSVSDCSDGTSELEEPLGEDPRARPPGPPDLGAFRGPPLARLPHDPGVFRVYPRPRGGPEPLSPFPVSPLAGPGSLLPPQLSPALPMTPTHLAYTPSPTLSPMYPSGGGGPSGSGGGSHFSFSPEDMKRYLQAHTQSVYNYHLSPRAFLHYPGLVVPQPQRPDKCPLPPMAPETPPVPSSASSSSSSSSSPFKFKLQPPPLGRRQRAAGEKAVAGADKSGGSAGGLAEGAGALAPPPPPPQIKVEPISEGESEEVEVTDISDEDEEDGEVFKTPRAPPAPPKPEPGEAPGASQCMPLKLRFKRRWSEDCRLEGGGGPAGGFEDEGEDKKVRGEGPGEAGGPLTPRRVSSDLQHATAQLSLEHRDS
# Summary of the method: as §1
# ETV3L = target: T7, ETV3L (Homo sapiens, UniProt Q6ZN32 1-361)
# T7 sequence: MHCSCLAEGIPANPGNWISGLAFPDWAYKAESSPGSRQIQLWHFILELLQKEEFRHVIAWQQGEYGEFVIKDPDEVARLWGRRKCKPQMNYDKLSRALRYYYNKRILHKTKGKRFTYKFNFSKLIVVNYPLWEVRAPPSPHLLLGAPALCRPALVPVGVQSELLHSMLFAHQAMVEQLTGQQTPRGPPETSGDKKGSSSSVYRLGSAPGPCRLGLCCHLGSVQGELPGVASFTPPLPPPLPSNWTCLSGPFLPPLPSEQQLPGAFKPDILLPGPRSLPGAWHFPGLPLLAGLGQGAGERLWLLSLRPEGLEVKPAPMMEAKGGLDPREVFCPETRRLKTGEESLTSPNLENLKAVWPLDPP
# Summary of the method: as §1
# ETS2 = target: T8, ETS2 (Homo sapiens, UniProt P15036 1-469)
# T8 sequence: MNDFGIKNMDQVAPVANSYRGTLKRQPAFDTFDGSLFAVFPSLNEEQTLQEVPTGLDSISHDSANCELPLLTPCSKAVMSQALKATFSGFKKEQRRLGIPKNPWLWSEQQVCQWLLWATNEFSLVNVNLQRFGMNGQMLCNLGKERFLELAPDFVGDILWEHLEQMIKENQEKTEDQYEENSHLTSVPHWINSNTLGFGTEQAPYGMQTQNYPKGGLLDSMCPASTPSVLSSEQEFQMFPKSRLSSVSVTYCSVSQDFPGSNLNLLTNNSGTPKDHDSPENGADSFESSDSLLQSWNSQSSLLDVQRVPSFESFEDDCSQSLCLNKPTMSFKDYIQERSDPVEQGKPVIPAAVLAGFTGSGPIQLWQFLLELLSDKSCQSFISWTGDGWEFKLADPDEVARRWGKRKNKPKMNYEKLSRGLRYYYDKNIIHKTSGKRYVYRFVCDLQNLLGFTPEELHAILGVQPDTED
# Summary of the method: as §1
# SPDEF = target: T9, SPDEF (Homo sapiens, UniProt O95238 1-335)
# T9 sequence: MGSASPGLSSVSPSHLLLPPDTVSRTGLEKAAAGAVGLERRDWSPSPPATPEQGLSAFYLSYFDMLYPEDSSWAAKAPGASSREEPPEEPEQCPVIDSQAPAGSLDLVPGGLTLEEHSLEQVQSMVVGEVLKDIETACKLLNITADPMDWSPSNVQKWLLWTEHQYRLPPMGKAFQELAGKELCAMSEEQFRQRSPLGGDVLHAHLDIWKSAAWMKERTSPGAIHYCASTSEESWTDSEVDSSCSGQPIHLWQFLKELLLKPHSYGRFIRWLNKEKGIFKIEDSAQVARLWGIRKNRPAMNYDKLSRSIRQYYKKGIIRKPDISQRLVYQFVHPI
# Summary of the method: as §1
# ETV7 = target: T10, ETV7 (Homo sapiens, UniProt Q9Y603 1-341)
# T10 sequence: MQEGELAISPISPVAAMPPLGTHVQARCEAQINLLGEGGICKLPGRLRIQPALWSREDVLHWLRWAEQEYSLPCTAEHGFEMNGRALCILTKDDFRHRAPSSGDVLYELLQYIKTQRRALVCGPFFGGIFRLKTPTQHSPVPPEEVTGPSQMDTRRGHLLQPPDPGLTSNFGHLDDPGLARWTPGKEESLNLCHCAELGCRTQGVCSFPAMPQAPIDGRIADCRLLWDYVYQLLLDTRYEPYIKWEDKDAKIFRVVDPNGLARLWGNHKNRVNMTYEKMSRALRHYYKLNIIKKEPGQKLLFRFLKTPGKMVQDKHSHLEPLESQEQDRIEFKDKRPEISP
# Summary of the method: as §1
# ELF5 = target: T11, ELF5 (Homo sapiens, UniProt Q9UKW6-2 1-255)
# T11 sequence: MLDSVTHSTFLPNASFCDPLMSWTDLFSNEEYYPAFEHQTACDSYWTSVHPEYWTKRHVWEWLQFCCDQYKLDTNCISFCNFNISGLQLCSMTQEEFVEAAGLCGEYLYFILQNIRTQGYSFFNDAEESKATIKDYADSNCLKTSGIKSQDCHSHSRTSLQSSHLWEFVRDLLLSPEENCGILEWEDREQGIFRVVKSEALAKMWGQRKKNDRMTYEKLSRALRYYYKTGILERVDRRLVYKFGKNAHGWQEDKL
# Summary of the method: as §1
# ETV3 = target: T12, ETV3 (Homo sapiens, UniProt P41162-2 1-143)
# T12 sequence: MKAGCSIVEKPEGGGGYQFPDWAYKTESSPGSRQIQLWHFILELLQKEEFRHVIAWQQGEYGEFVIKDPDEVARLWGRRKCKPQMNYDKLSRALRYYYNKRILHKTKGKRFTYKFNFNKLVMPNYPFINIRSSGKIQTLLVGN
# Summary of the method: as §1
# ETV6 = ETV6 (Homo sapiens, UniProt P41212 1-452)
# Chain of ETV6 (P41212 whole entry): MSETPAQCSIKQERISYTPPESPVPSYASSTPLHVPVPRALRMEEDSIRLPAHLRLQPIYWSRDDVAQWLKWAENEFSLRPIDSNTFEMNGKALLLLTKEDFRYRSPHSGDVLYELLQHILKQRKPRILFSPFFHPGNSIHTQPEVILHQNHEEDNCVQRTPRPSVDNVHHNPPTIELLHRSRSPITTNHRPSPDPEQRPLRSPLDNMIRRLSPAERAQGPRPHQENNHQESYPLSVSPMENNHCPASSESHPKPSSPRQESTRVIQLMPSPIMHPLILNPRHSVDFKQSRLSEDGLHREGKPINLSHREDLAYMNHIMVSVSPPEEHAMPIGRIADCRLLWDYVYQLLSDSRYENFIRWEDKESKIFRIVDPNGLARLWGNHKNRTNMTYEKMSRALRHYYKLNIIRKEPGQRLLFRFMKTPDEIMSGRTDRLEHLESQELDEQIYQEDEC
# Summary of the method: as §1
Sequence,binding signal (FEV),binding signal (ETV5),binding signal (SPIC),binding signal (ELF4),binding signal (ELK4),binding signal (ETV2),binding signal (ELF3),binding signal (ETV1),binding signal (ERF),binding signal (ETV3L),binding signal (ETS2),binding signal (SPDEF),binding signal (ETV7),binding signal (ELF5),binding signal (ETV3),binding signal (ETV6)
CCCCGG,"1.38 fold enrichment (6-mer frequency, TF over GST control)","1.27 fold enrichment (6-mer frequency, TF over GST control)","1.07 fold enrichment (6-mer frequency, TF over GST control)","1.2 fold enrichment (6-mer frequency, TF over GST control)","1.31 fold enrichment (6-mer frequency, TF over GST control)","1.24 fold enrichment (6-mer frequency, TF over GST control)","1.09 fold enrichment (6-mer frequency, TF over GST control)","1.29 fold enrichment (6-mer frequency, TF over GST control)","1.34 fold enrichment (6-mer frequency, TF over GST control)","1.24 fold enrichment (6-mer frequency, TF over GST control)","1.17 fold enrichment (6-mer frequency, TF over GST control)","1.28 fold enrichment (6-mer frequency, TF over GST control)","1.18 fold enrichment (6-mer frequency, TF over GST control)","1.3 fold enrichment (6-mer frequency, TF over GST control)","1.43 fold enrichment (6-mer frequency, TF over GST control)","1.21 fold enrichment (6-mer frequency, TF over GST control)"
ACTGCA,"1.18 fold enrichment (6-mer frequency, TF over GST control)","1.2 fold enrichment (6-mer frequency, TF over GST control)","1.34 fold enrichment (6-mer frequency, TF over GST control)","1.09 fold enrichment (6-mer frequency, TF over GST control)","1.25 fold enrichment (6-mer frequency, TF over GST control)","1 fold enrichment (6-mer frequency, TF over GST control)","1.08 fold enrichment (6-mer frequency, TF over GST control)","1.01 fold enrichment (6-mer frequency, TF over GST control)","1.13 fold enrichment (6-mer frequency, TF over GST control)","1.17 fold enrichment (6-mer frequency, TF over GST control)","1.12 fold enrichment (6-mer frequency, TF over GST control)","1.13 fold enrichment (6-mer frequency, TF over GST control)","1.07 fold enrichment (6-mer frequency, TF over GST control)","1.01 fold enrichment (6-mer frequency, TF over GST control)","1.17 fold enrichment (6-mer frequency, TF over GST control)","1.2 fold enrichment (6-mer frequency, TF over GST control)"
